Source: PubChem BioAssay
HT1080-NT tox: kills 2HG-producing HT-1080-NT fibrosarcoma cells | HT-1080-NT fibrosarcoma viability, CellTiter-Glo ATP luminescence, 48 h | Potency, µM (titrated, usually from 46.1 µM), inactives show at the top dose activity, negative = less viability, usual class: cytotoxic | 1.6% of 360,000 active | AID 686970;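 note: NT is the 2HG producing partner of a matched IDH1 knockdown line; 0% = DMSO-treated cells and -100% = media-only wells without cells; nearly all actives have a fitted effect of over 55% in size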
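Read-out is CellTiter-Glo luminescence after 10 minutes at room temperature, following 48 hours' compound treatment of HT-1080-NT cells (750 cells/well, RPMI, 5% FBS, 37 degrees C).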
KB-3-1 tox: kills parental KB-3-1 adenocarcinoma cells | KB-3-1 viability, CellTiter-Glo ATP luminescence, 72 h | Potency, µM (top dose mostly 46.1 µM), actives largely listed as cytotoxic | 1.4% of 400,000 active; note: % is set by controls: 0 for no effect and ±100 for the full control effect; nearly all actives have a fitted effect of over 60% in size
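Multi-concentration cytotoxicity screen in KB-3-1 cells grown in DMEM lacking phenol red with 10% FBS. After 72 h at 37 °C with compound, ATP-dependent luminescence was recorded.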
SW480 rerep: inducers of DNA re-replication in SW480 colon cancer cells; SW480 DNA re-replication, Hoechst DNA content imaging, 48 h; 1.8% of 340,000 active; Potency, µM (highest dose often 46.1 µM), without a hit: at the highest dose re-replication activation, hits mostly activators; note: % of control where 0% means no effect; nearly all actives have a fitted effect of over 55% in size
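Compounds, transferred as 23 nL by pin tool, were incubated with cells for 48 hr; DNA content per nucleus was then quantified by Hoechst staining and fluorescence plate imaging.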
KB-V1 MDR tox: kills drug-selected multidrug resistant KB-V1 cells | Potency, µM (series often up to 46.1 µM), usual class: cytotoxic | AID 1347076 | KB-V1 MDR cells viability, CellTiter-Glo, 72 h | 3.4% of 400,000 active; note: % is set by controls: 0 for no effect and ±100 for the full control effect; nearly all actives have a fitted effect of over 60% in size
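Readout: CellTiter-Glo luminescence, 10 min after addition. Cells: KB-V1 MDR subline, 72 h at 37 degrees C with compound. Analysis: corrected, normalized data fitted to concentration-effect curves.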
MCF10A rerep: inducers of DNA re-replication in MCF 10A breast cells | Potency, µM (doses to about 46.1 µM), without a hit: at the highest dose activity, positive = re-replication, actives largely listed as activators | AID 624296 | 2.9% of 350,000 active | MCF 10A DNA re-replication, Hoechst nuclear intensity, 48 h; note: % of control where 0% means no effect; nearly all actives have a fitted effect of over 50% in size
HT1080 IDH1KD tx: toxicity to HT-1080 IDH1 knockdown cells (counter line) | HT-1080 IDH1 knockdown viability, ATP luminescence, 48 h | Potency, µM (titrated, usually from 46.1 µM), inactives show top-dose activity, negative = toxicity, hits mostly cytotoxic | 2% of 360,000 active | AID 686971;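 note: 0% = DMSO wells and -100% = cell-free medium wells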
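After a 2 h attachment period, IDH1KD HT-1080 cells took pin-transferred compound for 48 h at 37 °C; ATP-based luminescence after 10 min room-temperature reagent incubation reported viability.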
* marks the source's active call; other numbers are inactive results. The list is not random: actives were taken first. Their share in the collection is about 7.9%. Calls come from the whole dose curve; as a rule, active = well fitted curve in the direction sought with a large enough effect; inconclusive = small, poorly fitted or top-dose-only effect, or another doubt; inactive = no such curve, though single readings can be large; an effect the other way counts as inactive or inconclusive. Potency is the fitted concentration of half-maximal effect.

What do the screens show for `CC1CC(C)CN(c2nc(NCc3ccco3)nc(N)c2[N+](=O)[O-])C1` (stereo not given)?
HT1080-NT tox: 4%; KB-3-1 tox: inconclusive; SW480 rerep: 6%; KB-V1 MDR tox: inconclusive; MCF10A rerep: inconclusive; HT1080 IDH1KD tx: 8%

How did Cc1ccccc1NC(=O)c1sc2nc(-c3cc4ccccc4oc3=O)[nH]c(=O)c2c1C do in these assays?
KB-3-1 tox: inactive; KB-V1 MDR tox: inconclusive

Results for COc1ccccc1N1CCN(c2ccc(-c3ccccc3)nn2)CC1 ?
HT1080-NT tox: 2.6µM*; KB-3-1 tox: 2.1µM*; SW480 rerep: 4.1µM*; KB-V1 MDR tox: 2.1µM*; MCF10A rerep: 2.6µM*; HT1080 IDH1KD tx: inconclusive

Results for Cc1ccc(CS(=O)Cc2ccc(C(=O)N3CCN(c4ccccn4)CC3)o2)cc1 (stereo not given) ?
HT1080-NT tox: 0%; KB-3-1 tox: inactive; SW480 rerep: 1%; KB-V1 MDR tox: inactive; MCF10A rerep: 0%; HT1080 IDH1KD tx: 3%

What do the screens show for `Cn1nc(C(C)(C)C)cc1C(=O)NCc1cc(F)cc2c1OCOC2`?
HT1080-NT tox: inconclusive; KB-3-1 tox: inconclusive; SW480 rerep: -1%; KB-V1 MDR tox: inconclusive; MCF10A rerep: 0%; HT1080 IDH1KD tx: 10µM*

How did Cc1cc(C)c(S(=O)(=O)Nc2cnc3ccccc3c2)c(C)c1 do in these assays?
HT1080-NT tox: -20%; KB-3-1 tox: inactive; SW480 rerep: 3%; KB-V1 MDR tox: 15µM*; MCF10A rerep: 13%; HT1080 IDH1KD tx: -12%

What do the screens show for `COc1ccc(S(=O)(=O)NCc2cccnc2)cc1`?
HT1080-NT tox: -5%; KB-3-1 tox: inactive; SW480 rerep: 10%; KB-V1 MDR tox: inactive; MCF10A rerep: inconclusive; HT1080 IDH1KD tx: 1%

What do the screens show for `Cc1ccc(Cn2c(=O)c3c(nc4n3CCN4Cc3ccco3)n(C)c2=O)cc1`?
HT1080-NT tox: -19%; KB-3-1 tox: inactive; SW480 rerep: -3%; KB-V1 MDR tox: inconclusive; MCF10A rerep: 9%; HT1080 IDH1KD tx: -6%

What do the screens show for `CCCn1nnc(NC(=O)c2ccc(-c3cc(Cl)ccc3Cl)o2)n1`?
HT1080-NT tox: -1%; KB-3-1 tox: inactive; SW480 rerep: 3%; KB-V1 MDR tox: inactive; MCF10A rerep: 20%; HT1080 IDH1KD tx: -3%

What do the screens show for `O=C(N/N=C/c1ccc(Br)s1)c1cccs1`?
HT1080-NT tox: -15%; KB-3-1 tox: inconclusive; SW480 rerep: 3%; KB-V1 MDR tox: inactive; MCF10A rerep: 3%; HT1080 IDH1KD tx: -5%

What do the screens show for `CC1Cc2nc(SCC(=O)N3CCOCC3)n(C)c(=O)c2S1` (stereo not given)?
HT1080-NT tox: 2%; KB-3-1 tox: inactive; SW480 rerep: -20%; KB-V1 MDR tox: inactive; MCF10A rerep: -2%; HT1080 IDH1KD tx: 6%

How did CCOC(=O)N1CCN(C(=O)c2cccc(S(=O)(=O)Nc3ccccc3Cl)c2)CC1 do in these assays?
HT1080-NT tox: 2%; KB-3-1 tox: inactive; SW480 rerep: -4%; KB-V1 MDR tox: 18µM*; MCF10A rerep: 0%; HT1080 IDH1KD tx: 8%

What do the screens show for `O=C(CSc1nc(-c2ccc(F)cc2)[nH]c1-c1ccc(F)cc1)Nc1ccc2c(c1)OCO2`?
KB-3-1 tox: inconclusive; KB-V1 MDR tox: inactive

How did COc1ccc(CNc2nc3ccccc3n2Cc2ccc(Cl)cc2)cc1OC do in these assays?
HT1080-NT tox: 21µM*; KB-3-1 tox: inactive; SW480 rerep: 5%; KB-V1 MDR tox: inactive; MCF10A rerep: inconclusive; HT1080 IDH1KD tx: 16µM*

Results for Cc1ccc(C)c(SCC(=O)Nc2cccnc2Cl)c1 ?
HT1080-NT tox: 1%; KB-3-1 tox: inactive; SW480 rerep: -16%; KB-V1 MDR tox: inactive; MCF10A rerep: 1.6µM*; HT1080 IDH1KD tx: 0%

How did COc1ccc(N=C2NC(=O)/C(=C/c3ccc(O)c(OC)c3)S2)cc1 do in these assays?
HT1080-NT tox: -16%; KB-3-1 tox: inconclusive; SW480 rerep: 23µM*; KB-V1 MDR tox: inconclusive; MCF10A rerep: inconclusive; HT1080 IDH1KD tx: 2%

Results for CC[C@]12c3[nH]c4ccccc4c3CCN1C(=O)C(CC(=O)NCCCn1ccnc1)C[C@@H]2C(=O)N1CCN(C(=O)C2CC2)CC1 (stereo not given in full) ?
HT1080-NT tox: 5%; KB-3-1 tox: inactive; SW480 rerep: -77%; KB-V1 MDR tox: inactive; MCF10A rerep: 5%; HT1080 IDH1KD tx: 8%

What do the screens show for `Cc1ccnc(Sc2ccc([N+](=O)[O-])cc2[N+](=O)[O-])n1`?
HT1080-NT tox: inconclusive; KB-3-1 tox: inconclusive; SW480 rerep: 12µM*; KB-V1 MDR tox: inconclusive; MCF10A rerep: inconclusive; HT1080 IDH1KD tx: inconclusive

How did Cc1ccccc1-n1nc2c(c1NC(=O)c1ccco1)CS(=O)(=O)C2 do in these assays?
HT1080-NT tox: 0%; KB-3-1 tox: inactive; SW480 rerep: -7%; KB-V1 MDR tox: inactive; MCF10A rerep: -1%; HT1080 IDH1KD tx: -2%

How did COc1ccc(Br)c(Cn2c(C)c(C(=O)N(C)Cc3ccc(F)cc3)sc2=O)c1 do in these assays?
HT1080-NT tox: 1%; KB-3-1 tox: inconclusive; KB-V1 MDR tox: 8.2µM*; HT1080 IDH1KD tx: inconclusive

What do the screens show for `Cc1ccc(-c2nn(-c3cc(N4CCNCC4)ccc3[N+](=O)[O-])c(=O)c3ccccc23)cc1`?
HT1080-NT tox: 15µM*; KB-3-1 tox: inconclusive; SW480 rerep: -1%; KB-V1 MDR tox: inconclusive; MCF10A rerep: -7%; HT1080 IDH1KD tx: inconclusive

How did O=C(CSc1nc(-c2ccc(F)cc2)[nH]c1-c1ccc(F)cc1)Nc1ccc2c(c1)OCCO2 do in these assays?
KB-3-1 tox: inconclusive; KB-V1 MDR tox: 18µM*

What do the screens show for `O=C(NCc1ccc(Cl)cc1Cl)Nc1nc([C@@H]2O[C@H](CO)[C@@H](O)[C@H](O)[C@H]2O)cs1`?
HT1080-NT tox: 26%; KB-3-1 tox: inactive; KB-V1 MDR tox: inactive; HT1080 IDH1KD tx: 14%

Results for C[C@@H]1CN([C@@H](C)CO)S(=O)(=O)c2ccc(C#CC(C)(C)O)cc2O[C@H]1CN(C)C(=O)C1CCCCC1 ?
HT1080-NT tox: 2%; KB-3-1 tox: inactive; KB-V1 MDR tox: inactive; HT1080 IDH1KD tx: 10%

How did C/C(=N\NC(=O)c1ccccc1O)c1c(O)cc(C)oc1=O do in these assays?
HT1080-NT tox: inconclusive; KB-3-1 tox: inactive; SW480 rerep: 5.8µM*; KB-V1 MDR tox: inconclusive; MCF10A rerep: inconclusive; HT1080 IDH1KD tx: 10µM*

How did CCc1nnc(NC(=O)c2ccc(COc3ccccc3)o2)s1 do in these assays?
HT1080-NT tox: inconclusive; KB-3-1 tox: inactive; SW480 rerep: -2%; KB-V1 MDR tox: 15µM*; MCF10A rerep: 13%; HT1080 IDH1KD tx: 12%

Results for Cc1ccc(OCC(=O)N(Cc2ccccc2)C(C)(C)C)c([N+](=O)[O-])n1 ?
HT1080-NT tox: -11%; KB-3-1 tox: inactive; SW480 rerep: -50%; KB-V1 MDR tox: 23µM*; MCF10A rerep: -2%; HT1080 IDH1KD tx: -1%
